These results are taken from ChEMBL document CHEMBL3988442, “University of Dundee, Small-Polar-MMV Screening Library” (2021).

Screen size: about 38,000 compounds; about 1,200 (3.2%) showed an effect of 50% or more. The median lay at about -58%. The sample holds strong results, similar compounds and a random draw of the others, so the mix is not that of the screen.

The test system of the assay is Plasmodium falciparum. Put plainly: Calibr Malaria Delayed Death Assay SOP. It counts as functional, organism-based. The arrangement: scale not given: in the data most compounds retested in dose-response had high values. As to conditions: concentration 4.99e-06 (unit not given; other assays of the set use mol/L).
In the case of `CS(=O)(=O)C1(CNCc2cccc(-n3cccn3)c2)CCOCC1`, the “Percent Effect” value is recorded as -93.15%. The figure for `c1cc(-c2cn3nccc3nc2C2CCCCC2)nc(N2CCCC2)n1` is -1.044%; for `CCCC(O)CN1CCC(=O)N(CC)Cc2cc3c(cc21)OCO3` (centres undefined) it is -23.81%. The figure for `O=S1(=O)CCCN(Cc2ccccc2OCC(F)(F)F)CC1` is -23.25%.

In the case of `Cc1ccc(CN2CCc3ncnc(OC(C)C)c3CC2)s1.O=C(O)C(F)(F)F`, the “Percent Effect” value is -2.65%. As to `CN1CCN(c2nccc(-c3cncnc3C3CCCCC3)n2)CC1`, the “Percent Effect” value is 60.54%. Take `NC(=O)c1ccc(N2CCCCC2)c(NC(=O)c2cc(Br)ccc2Cl)c1`: the “Percent Effect” value turned out to be -37.22%. Regarding `FC1(F)CCN(Cc2ccccn2)CC12CCN(c1cnccn1)C2.O=C(O)C(F)(F)F.O=C(O)C(F)(F)F.O=C(O)C(F)(F)F` (centres undefined), the “Percent Effect” value is listed as 16.91%. For `CCNC(=O)NC(=O)CNc1cccc(C(=O)c2ccccc2)c1`, the “Percent Effect” value is recorded as -85.13%. The same measure for `Nc1ncncc1-c1noc([C@@H]2CCCN2CCCc2ccccc2)n1`: -66.01%; for `FC(F)(F)C1CCCn2c(CNCc3ccco3)nnc21` (centres undefined): -67.88%. In the case of `Cn1cc(CN2C[C@H]3CCC[C@@]3(COc3ccccn3)C2)cn1.O=C(O)C(F)(F)F.O=C(O)C(F)(F)F`, the “Percent Effect” value is listed as 64.46%. The figure for `O=C(CCc1ccco1)N1CCC(Oc2ccccc2)(C(=O)O)CC1` is -48.84%; for `CC(C)n1ncc2c1NC(=O)CC21C(=O)Nc2c(Cl)cc(Br)cc21` (centres undefined) it is -58.13%. The figure for `CN(CCn1cnc(-c2ccccc2)c1-c1ncc[nH]1)S(C)(=O)=O` is -10.43%; for `CCOc1ccc(CN(CCC#N)CCN2CCOCC2)cc1OC` it is -106.9%. For `CC(C)OCCN1CCN(c2ccc(Cl)cn2)CC1`, the “Percent Effect” value is -78.08%.

Consider `c1ccc(Cc2noc(CN3CCCCC3Cn3cccn3)n2)cc1` (centres undefined), for which the “Percent Effect” value was -99.91%. The same measure for `O=C(O)C(F)(F)F.c1cnc(NC2COC3(CCN(Cc4cccs4)CC3)C2)nc1` (centres undefined): -52.55%; for `CN1CCO[C@@H]2CN(S(=O)(=O)c3ccccc3F)CC[C@@H]2C1.O=C(O)C(F)(F)F`: 48.77%. In the case of `COc1ccccc1CNc1c(N2CCN(C(C)=O)CC2)c(=O)c1=O`, the “Percent Effect” value is on record as -13.77%. Consider `COc1cccc([C@@H]2CCN(Cc3ccc4ccccc4n3)C[C@H]2O)c1`, for which the “Percent Effect” value is listed as -19.61%. The same measure for `O=C(Cn1ccc2sccc2c1=O)NCCC1=CCCCC1`: -67.23%; for `Cn1cc(CN2CCC3(CCCCN3S(C)(=O)=O)CC2)cn1`: -156.9%. For `CC(C)c1ccc(NC(=O)c2ncc(C(N)=O)cc2Cl)cc1`, the “Percent Effect” value is listed as -172.5%.

For the compound `Cc1ccc(CCNC(=O)Cn2nc(C)n(Cc3ccccc3)c2=O)s1`, the “Percent Effect” value is given as -1.162%. The same measure for `O=C1CC(c2ccc3c(c2)OCO3)c2cnn(C3CCCC3)c2N1` (centres undefined): -69.51%. For `CCCn1nnc(NCc2cc(Br)cc(Br)c2OC)n1`, the “Percent Effect” value was -108.1%. The same measure for `Cc1ccc(NC(=O)Nc2cnc(N3CCN(C)CC3)nc2)cc1`: 58.27%.

Regarding `O=C(O)C(F)(F)F.O[C@@H]1CCN(CC2CC2)[C@H]1Cc1ccccc1`, the “Percent Effect” value worked out at 63.26%. The figure for `CN(C)S(=O)(=O)N1CC[C@]2(O)CCN(Cc3cccc(C#N)c3)C[C@@H]2C1` is -65.92%; for `CO[C@H]1CCN(C2CCC2)[C@@H]2CN(Cc3ccncc3)C[C@H]12.O=C(O)C(F)(F)F.O=C(O)C(F)(F)F.O=C(O)C(F)(F)F` it is -45.55%. Regarding `CCN1CCC2(CC1)CC(CC(=O)N(C)C)c1ccc(F)cc12` (centres undefined), the “Percent Effect” value was found to be -67.07%. The figure for `CN(C)C(=O)C1CCCN1CCCNC(=O)Cc1ccccc1F` (centres undefined) is -2.997%; for `Cc1nc(N(C)C)nc(NCCc2ccccn2)c1C` it is -11.2%.

On to `CCn1nc(C)c(C(=O)NCc2csc(C3CC3)n2)c1C`, for which the “Percent Effect” value turned out to be -85.55%. Regarding `COC[C@H]1CN(CC2CC2)C(=O)[C@@H]2CCN(Cc3ccoc3)CC[C@H]12.O=C(O)C(F)(F)F`, the “Percent Effect” value is -86.79%. The same measure for `Cn1cc(CN2CC[C@H]3O[C@H](C(=O)NC4CC4)CC[C@H]32)c2ccccc21.O=C(O)C(F)(F)F`: 22.79%; for `Cc1cccnc1CC(C)Nc1ncc(C)c(N(C)C)n1` (centres undefined): 44.79%; for `CC(CNC1CCN(c2ccccn2)CC1)Oc1ccc(F)cc1` (centres undefined): 47.69%.

In the case of `O=c1cc(Cn2ccnc2)nc2n1CCCN(Cc1cccs1)C2`, the “Percent Effect” value is -55.92%.

Turning to `c1coc(CN2CCc3ncnc(C4CCOC4)c3CC2)c1` (centres undefined), the “Percent Effect” value is given as -48.34%. Take `Cc1nn(C)c(N2CCOCC2)c1CNCC1CCS(=O)(=O)C1` (centres undefined): the “Percent Effect” value is -69.07%.

For `CN1CC[C@H]2[C@H](C[C@@H](CN3CCCC3)N2c2nccs2)C1.O=C(O)C(F)(F)F.O=C(O)C(F)(F)F.O=C(O)C(F)(F)F`, the “Percent Effect” value is on record as 72.73%. The figure for `COc1cccc(CC2CCCN2CC(N)=O)c1` (centres undefined) is -61.65%; for `O=C(O)C(F)(F)F.O=S(=O)(c1cccs1)N1Cc2nc(CN3CCCCC3)oc2C1` it is -52.21%. `CC(=O)c1ccc(NC(=O)C(NC(=O)Nc2ccccc2)C(C)C)cc1` (centres undefined): the “Percent Effect” value is -29.84%. The same measure for `COC[C@@]12CCO[C@@H]1CCN(C(=O)Cc1cccc(F)c1)C2`: -44.15%.

On to `Cc1ncc(CN2CCC(c3ccnn3C)CC2)n1-c1ccccc1`, for which the “Percent Effect” value is 30.79%.

On to `COc1cc2nc(NCc3ccc(C)nc3)nc(N)c2cc1OC`, for which the “Percent Effect” value came to 90.21%. Consider `Fc1cccc(N2CCCC3(C2)CN(c2ncccn2)CCO3)c1.O=C(O)C(F)(F)F.O=C(O)C(F)(F)F` (centres undefined), for which the “Percent Effect” value is on record as 69.94%.

In the case of `Cl.OC(CNCc1ccccc1C(F)(F)F)c1ccccc1` (centres undefined), the “Percent Effect” value was determined as 81.89%. On to `CCCc1cnc(C)nc1N1CCC(Cc2ccc(CO)cc2)C1` (centres undefined), for which the “Percent Effect” value is -3.438%.

With `Cc1cc(CN2CCC(CNS(=O)(=O)c3ccccc3F)CC2)c(C)o1`, the “Percent Effect” value turned out to be 78.36%. As to `CC(O)CN1CCC(CN(C)Cc2cc(F)cc3cccnc23)CC1` (centres undefined), the “Percent Effect” value turned out to be 86.77%.

Take `Cc1csc(NC(=O)[C@@H]2C[C@H]3[C@H](CCN3S(C)(=O)=O)O2)n1`: the “Percent Effect” value is -110.3%. For `FC(F)Oc1ccccc1CN1CCCC(c2nccn2CC2CC2)C1` (centres undefined), the “Percent Effect” value was 86.3%. The figure for `Cc1ccoc1C(=O)N1C[C@@H](OCC2CCOCC2)[C@H]2OCCC[C@H]21` is 0.5559%; for `CCC1(CC)CC(=O)N(CC(O)c2cc(F)ccc2F)C1=O` (centres undefined) it is -120%; for `c1cnc(NCc2noc3c2CN(c2cnccn2)CC3)nc1` it is -103.6%. The figure for `COCC1CN(C(=O)Cc2cccs2)Cc2nnn(CC3CC3)c21` (centres undefined) is -20.67%. The figure for `COc1ccccc1CN1CCCC(n2cccn2)C1` (centres undefined) is 31.44%; for `Cn1nccc1C(=O)N1CCCC2(CCN(c3ccsc3)C2=O)C1` (centres undefined) it is -40.86%.

On to `Cn1cc(CN2CCC3(CC2)CN(c2cccnc2)C(=O)CO3)cn1`, for which the “Percent Effect” value was -97.96%.
